Activity calls are given as the source filed them. Rule for the calls: active = hit-call score of the fitted dose curve at least 0.9, where 1 is the maximum; inactive = score below 0.9.
The compounds below were run on TTR (gene 7276) (assay: CCTE_GLTED_hTTR_0.125uM: CCTE's human Transthyretin (hTTR) Inhibition Assay, with 0.125uM TTR, Great Lakes Toxicology and Ecology Division (GLTED) Lab (AID 2284431);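 note: hits lower the fluorescence signal relative to DMSO baseline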).
Method in brief: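 Activity is defined as decreased ANSA fluorescence (ex 380, em 475) from human transthyretin, 0.125uM, following 2-hour chemical exposure in a cell-free setup, with DMSO as baseline.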

SMILES | AC50
CCCSP(=O)(OCC)Oc1ccc(Br)cc1Cl (centres undefined) | 3.6 µM (active)
O=[N+]([O-])c1cc(C(F)(F)F)c(Cl)c([N+](=O)[O-])c1Nc1ncc(C(F)(F)F)cc1Cl | 0.0665 µM (active)
COc1cccc(C(=O)NN(C(=O)c2cc(C)cc(C)c2)C(C)(C)C)c1C | 20.6 µM (active)
CCC(CC)Nc1c([N+](=O)[O-])cc(C)c(C)c1[N+](=O)[O-] | 0.448 µM (active)
CCCOCC(=Nc1ccc(Cl)cc1C(F)(F)F)n1ccnc1 | 3.56 µM (active)
CC1(C(=O)Nc2ccc(O)c(Cl)c2Cl)CCCCC1 | 7.98 µM (active)
Nc1c(Cl)cc([N+](=O)[O-])cc1Cl | 0.176 µM (active)
CCOP(=S)(OCC)OC(Cl)C(Cl)(Cl)Cl (centres undefined) | 33.2 µM (active)
Cc1cc(C2CC2)nc(Nc2ccccc2)n1 | 14.8 µM (active)

Reference: PubChem BioAssay (EPA / NIEHS)
